Source: the supplement of paper PMC11732987, “Enantioselective OTUD7B fragment discovery through chemoproteomics screening and high-throughput optimisation” (Communications Chemistry, 2025)

Key:
Experiment in all cases: log2 ratio of Biotin-Ahx-Ub-VS probe labelling (fragment/DMSO); higher = less target engagement (more negative = stronger competition), active = hit call of the paper (q ≤ 0.05, log2 ratio ≤ -1)
Settings in all cases: compound concentration: 200 uM; treatment time: 3 h
ALG13 = target: T1, ALG13 (UniProt Q9NP73)
T1 sequence (whole entry): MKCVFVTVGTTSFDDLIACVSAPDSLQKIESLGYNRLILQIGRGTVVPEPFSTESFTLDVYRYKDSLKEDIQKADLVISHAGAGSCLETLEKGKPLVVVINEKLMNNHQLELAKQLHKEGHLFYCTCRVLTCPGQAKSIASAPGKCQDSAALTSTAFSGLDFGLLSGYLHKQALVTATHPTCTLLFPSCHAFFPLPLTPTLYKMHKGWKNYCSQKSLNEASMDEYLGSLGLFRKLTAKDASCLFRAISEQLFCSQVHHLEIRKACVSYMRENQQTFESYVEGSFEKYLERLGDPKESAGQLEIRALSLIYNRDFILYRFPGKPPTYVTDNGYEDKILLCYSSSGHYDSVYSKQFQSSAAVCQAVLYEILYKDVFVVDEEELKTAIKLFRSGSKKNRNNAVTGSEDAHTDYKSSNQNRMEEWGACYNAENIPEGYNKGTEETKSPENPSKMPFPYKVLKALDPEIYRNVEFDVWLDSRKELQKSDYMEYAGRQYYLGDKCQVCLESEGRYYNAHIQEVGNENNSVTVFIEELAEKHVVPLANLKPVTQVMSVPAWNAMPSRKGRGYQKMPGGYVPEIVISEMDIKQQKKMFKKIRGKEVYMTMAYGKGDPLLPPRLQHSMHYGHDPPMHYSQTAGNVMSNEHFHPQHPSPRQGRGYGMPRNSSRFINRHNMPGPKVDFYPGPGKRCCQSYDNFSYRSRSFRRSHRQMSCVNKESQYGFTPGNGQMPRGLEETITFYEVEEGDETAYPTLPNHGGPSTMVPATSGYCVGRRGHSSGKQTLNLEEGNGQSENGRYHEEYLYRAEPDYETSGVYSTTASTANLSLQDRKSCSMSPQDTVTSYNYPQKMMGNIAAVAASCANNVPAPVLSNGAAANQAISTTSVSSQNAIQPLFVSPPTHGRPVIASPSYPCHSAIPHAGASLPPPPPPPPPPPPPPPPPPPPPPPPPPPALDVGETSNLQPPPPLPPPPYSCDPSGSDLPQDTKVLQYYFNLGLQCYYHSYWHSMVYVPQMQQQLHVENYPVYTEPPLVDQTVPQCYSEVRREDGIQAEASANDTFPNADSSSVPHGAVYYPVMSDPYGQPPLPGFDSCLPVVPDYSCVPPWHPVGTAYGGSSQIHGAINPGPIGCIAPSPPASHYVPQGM
In short: (§1)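 Fragment (200 µM) or vehicle was incubated for 3 h with triplicate HEK293T lysate samples of 495 µg, which were then treated with Biotin-Ahx-Ub-VS at 0.5 µM final for 1 h. Labelled DUBs were enriched on NeutrAvidin, digested with LysC and trypsin, and analysed by diaPASEF LC-MS/MS. Values are average log2 fragment/vehicle ratios from an unpaired t-test on global-median-normalised Spectronaut label-free quantities, using proteins with ≥2 unique peptides.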

ATXN3 = ATXN3 (UniProt P54252)
In short: as §1

BAP1 = target: T2, BAP1 (UniProt Q92560)
T2 sequence (whole entry): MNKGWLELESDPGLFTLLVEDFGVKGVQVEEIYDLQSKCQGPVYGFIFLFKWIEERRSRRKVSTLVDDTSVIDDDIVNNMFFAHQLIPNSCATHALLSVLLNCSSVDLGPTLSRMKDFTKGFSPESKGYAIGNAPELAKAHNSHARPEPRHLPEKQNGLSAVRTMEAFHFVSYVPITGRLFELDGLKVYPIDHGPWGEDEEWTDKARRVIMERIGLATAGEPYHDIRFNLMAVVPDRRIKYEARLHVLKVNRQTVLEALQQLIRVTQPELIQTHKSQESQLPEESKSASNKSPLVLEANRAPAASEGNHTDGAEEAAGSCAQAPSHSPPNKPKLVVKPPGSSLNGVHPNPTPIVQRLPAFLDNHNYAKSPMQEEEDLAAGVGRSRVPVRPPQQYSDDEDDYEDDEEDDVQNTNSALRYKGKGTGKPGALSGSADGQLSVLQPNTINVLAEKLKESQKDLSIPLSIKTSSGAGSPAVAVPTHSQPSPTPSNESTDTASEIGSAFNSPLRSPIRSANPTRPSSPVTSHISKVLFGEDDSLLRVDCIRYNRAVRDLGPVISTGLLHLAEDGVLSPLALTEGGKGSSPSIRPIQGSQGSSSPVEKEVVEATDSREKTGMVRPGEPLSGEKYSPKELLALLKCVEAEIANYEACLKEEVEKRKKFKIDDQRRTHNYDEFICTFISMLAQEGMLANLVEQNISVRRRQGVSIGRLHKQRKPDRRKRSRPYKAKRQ
In short: as §1

EIF3F = EIF3F (UniProt O00303)
In short: as §1

EIF3H = EIF3H (UniProt O15372)
In short: as §1

FAM105A = target: T3, FAM105A (UniProt Q9NUU6)
T3 sequence (whole entry): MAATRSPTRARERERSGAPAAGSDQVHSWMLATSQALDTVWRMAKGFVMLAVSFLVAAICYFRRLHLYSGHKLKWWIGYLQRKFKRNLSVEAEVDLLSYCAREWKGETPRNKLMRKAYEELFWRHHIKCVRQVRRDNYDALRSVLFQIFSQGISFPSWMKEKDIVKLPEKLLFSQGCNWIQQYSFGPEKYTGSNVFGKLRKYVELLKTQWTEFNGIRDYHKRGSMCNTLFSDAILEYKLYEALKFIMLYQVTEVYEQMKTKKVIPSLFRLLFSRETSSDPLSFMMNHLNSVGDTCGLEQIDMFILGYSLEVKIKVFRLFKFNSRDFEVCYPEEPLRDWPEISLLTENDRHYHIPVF
In short: as §1

OTUB1 = OTUB1 (UniProt Q96FW1)
In short: as §1

OTUD4 = target: T4, OTUD4 (UniProt Q01804)
T4 sequence (whole entry): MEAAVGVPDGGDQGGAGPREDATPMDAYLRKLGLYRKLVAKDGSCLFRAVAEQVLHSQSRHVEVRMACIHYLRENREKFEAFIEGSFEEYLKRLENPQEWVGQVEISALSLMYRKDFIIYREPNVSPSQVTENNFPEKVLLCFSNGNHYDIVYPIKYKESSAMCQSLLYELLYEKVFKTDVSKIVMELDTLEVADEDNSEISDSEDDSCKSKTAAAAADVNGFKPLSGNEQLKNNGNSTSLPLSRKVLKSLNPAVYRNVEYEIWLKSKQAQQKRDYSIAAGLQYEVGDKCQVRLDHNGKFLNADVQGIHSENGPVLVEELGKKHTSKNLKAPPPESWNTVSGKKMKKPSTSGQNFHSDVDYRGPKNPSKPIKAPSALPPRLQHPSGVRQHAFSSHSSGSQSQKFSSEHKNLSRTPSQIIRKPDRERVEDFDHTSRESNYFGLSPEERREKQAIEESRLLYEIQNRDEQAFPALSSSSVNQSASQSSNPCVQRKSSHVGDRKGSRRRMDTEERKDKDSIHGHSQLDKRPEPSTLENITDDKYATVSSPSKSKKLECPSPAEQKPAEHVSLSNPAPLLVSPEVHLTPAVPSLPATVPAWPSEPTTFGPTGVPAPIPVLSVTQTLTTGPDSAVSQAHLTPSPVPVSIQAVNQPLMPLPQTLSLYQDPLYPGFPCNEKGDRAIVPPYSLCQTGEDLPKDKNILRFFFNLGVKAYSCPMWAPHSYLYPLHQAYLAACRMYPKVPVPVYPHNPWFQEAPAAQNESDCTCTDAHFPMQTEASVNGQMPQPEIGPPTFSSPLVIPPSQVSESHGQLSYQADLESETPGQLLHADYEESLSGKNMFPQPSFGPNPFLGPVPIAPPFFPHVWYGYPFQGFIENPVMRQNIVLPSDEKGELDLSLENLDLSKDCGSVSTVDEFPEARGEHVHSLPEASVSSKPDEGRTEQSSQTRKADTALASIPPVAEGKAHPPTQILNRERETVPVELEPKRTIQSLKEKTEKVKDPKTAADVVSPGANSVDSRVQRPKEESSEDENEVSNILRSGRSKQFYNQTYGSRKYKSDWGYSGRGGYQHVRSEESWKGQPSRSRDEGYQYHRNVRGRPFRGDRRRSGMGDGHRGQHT
In short: as §1

OTUD5 = target: T5, OTUD5 (UniProt Q96G74)
T5 sequence (whole entry): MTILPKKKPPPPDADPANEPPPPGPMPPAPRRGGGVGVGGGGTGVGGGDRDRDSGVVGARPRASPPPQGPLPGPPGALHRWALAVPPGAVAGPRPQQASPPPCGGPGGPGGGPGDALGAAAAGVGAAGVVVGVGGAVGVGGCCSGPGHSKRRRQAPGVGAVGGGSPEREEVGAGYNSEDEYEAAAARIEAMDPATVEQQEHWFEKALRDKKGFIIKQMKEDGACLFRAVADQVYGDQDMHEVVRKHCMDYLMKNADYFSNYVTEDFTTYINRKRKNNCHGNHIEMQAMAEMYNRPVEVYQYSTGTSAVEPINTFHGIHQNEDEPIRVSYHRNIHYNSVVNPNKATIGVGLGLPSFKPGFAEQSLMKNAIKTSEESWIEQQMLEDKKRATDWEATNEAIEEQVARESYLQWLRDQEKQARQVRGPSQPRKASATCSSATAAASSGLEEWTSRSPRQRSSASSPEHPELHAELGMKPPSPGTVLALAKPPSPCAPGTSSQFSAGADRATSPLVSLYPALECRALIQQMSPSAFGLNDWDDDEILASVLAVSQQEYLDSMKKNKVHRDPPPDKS
In short: as §1

Measured: log2 ratio of Biotin-Ahx-Ub-VS probe labelling

Chain of OTUB1 (Q96FW1 whole entry): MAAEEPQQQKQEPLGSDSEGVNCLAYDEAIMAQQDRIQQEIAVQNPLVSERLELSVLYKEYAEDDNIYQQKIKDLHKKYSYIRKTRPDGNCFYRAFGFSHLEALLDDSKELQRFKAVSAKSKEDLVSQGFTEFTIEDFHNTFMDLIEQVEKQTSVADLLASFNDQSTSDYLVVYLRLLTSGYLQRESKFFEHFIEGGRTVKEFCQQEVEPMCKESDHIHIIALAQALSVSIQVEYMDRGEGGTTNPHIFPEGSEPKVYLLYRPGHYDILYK
Chain of EIF3H (O15372 whole entry): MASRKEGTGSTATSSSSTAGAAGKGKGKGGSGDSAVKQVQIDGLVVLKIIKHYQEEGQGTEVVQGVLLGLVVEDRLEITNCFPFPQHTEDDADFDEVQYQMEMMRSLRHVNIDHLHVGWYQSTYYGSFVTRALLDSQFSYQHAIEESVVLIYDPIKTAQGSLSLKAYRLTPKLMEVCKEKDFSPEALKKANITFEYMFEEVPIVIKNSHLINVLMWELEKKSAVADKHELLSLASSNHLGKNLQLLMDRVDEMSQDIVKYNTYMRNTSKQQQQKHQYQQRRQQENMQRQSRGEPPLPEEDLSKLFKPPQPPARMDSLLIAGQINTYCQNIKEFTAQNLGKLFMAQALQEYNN
Chain of ATXN3 (P54252 whole entry): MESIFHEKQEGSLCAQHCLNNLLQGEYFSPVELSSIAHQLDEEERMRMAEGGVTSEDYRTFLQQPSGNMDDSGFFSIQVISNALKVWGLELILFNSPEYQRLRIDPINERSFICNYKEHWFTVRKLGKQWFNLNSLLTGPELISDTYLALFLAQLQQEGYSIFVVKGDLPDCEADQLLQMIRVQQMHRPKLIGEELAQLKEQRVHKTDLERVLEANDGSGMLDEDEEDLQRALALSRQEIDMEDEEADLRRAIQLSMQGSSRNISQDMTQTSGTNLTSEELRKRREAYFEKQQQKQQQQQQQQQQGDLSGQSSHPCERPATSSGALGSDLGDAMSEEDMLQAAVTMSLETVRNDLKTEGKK
Chain of EIF3F (O00303 whole entry): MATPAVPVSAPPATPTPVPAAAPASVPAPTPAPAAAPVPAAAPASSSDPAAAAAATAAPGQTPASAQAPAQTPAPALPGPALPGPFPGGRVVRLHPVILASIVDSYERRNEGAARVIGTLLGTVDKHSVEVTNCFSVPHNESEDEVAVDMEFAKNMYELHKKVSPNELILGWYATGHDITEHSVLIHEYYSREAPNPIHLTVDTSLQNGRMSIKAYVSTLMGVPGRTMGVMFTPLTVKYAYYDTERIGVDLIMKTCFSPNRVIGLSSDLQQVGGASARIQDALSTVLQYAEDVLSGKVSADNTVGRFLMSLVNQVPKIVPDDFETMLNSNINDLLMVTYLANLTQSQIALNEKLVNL

O=C(CCl)NCc1ccc(N2CCOCC2)nc1
active: BAP1 -2.61
inactive: ALG13 0.174 | ATXN3 -0.193 | EIF3F -0.156 | EIF3H 0.183 | FAM105A 0.479 | OTUB1 0.0139 | OTUD4 -0.539 | OTUD5 -0.385
